From PubChem BioAssay AID598 (SRMLSC, 2007)
Among all 85,000 compounds or so, about 5,100 (6%) were called active.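 Rule for the calls: active = viability at or below 40%; inactive = viability above 40%.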 What follows is part of a selection rich in actives, with near analogues and random picks from the rest.

Assay: H69AR cell viability reduction – human, 86K library, primary screen (AID 598);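 note: multidrug resistant small cell line overexpressing MRP-1 efflux transporter; 100% = mean luminescence of untreated control wells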
Conditions: H69AR lung tumor viability, ATP luminescence, 72 h; at 10 µM; stronger effect = lower value

SMILES	viability
O=C(NCc1cccnc1)Nc1ccccc1F	98.8% (inactive)
O=C(NCc1ccc(Cl)c(Cl)c1)c1cccnc1	94.2% (inactive)
Cc1cccc(N(CC(=O)N2CCOCC2)S(C)(=O)=O)c1	98% (inactive)
COc1ccccc1N1CCN(C(=O)CN(Cc2ccc(Cl)cc2)S(C)(=O)=O)CC1	86.8% (inactive)
O=C(Nc1ccon1)c1sc2ccccc2c1Cl	88.1% (inactive)
O=C(CCCn1c(SCC(=O)c2ccccc2)nc2ccccc2c1=O)NCC1CCCO1 (stereo not drawn)	76.5% (inactive)
Cc1ccc(S(=O)(=O)/N=C(\CN2CCOCC2)N2CCOCC2)cc1	96.2% (inactive)
O=C(Cn1c(=O)sc2ccccc21)Nc1nc2c(s1)CCCC2	63.2% (inactive)
C/C(=N\NC(=O)c1nc(C)cc(C)n1)c1ccccc1	99.7% (inactive)
CCCN1CC=C2C(C#N)=C(N)C(C#N)(C#N)C(c3cc(OC)ccc3OC)C2C1 (stereo not drawn)	31.8% (active)
CC(C)CC(=O)Nc1cc(C(F)(F)F)ccc1N1CCOCC1	80.6% (inactive)
CS(=O)(=O)Nc1ccc(C(=O)N2CCCC2)cc1	89.1% (inactive)
CCn1c(SCC(=O)Nc2nc(C)cs2)nnc1C(C)NC(=O)c1ccccc1 (stereo not drawn)	88.1% (inactive)
CCOC(=O)N1CCN(C(=O)c2cc3c(-c4ccc(Cl)cc4)nn(C)c3s2)CC1	31.4% (active)
O=C(NCCC1=CCCCC1)C1CCN(Cc2cnn(-c3ccccc3)c2-n2cccc2)CC1	26% (active)
CC1CCc2c(sc(NC(=O)c3ccc(Cn4cc(Br)cn4)o3)c2C(N)=O)C1 (stereo not drawn)	101% (inactive)
Cc1ccccc1CSCCNC(=O)c1ccc(Cl)c(S(=O)(=O)N2CCOCC2)c1	24.7% (active)
CC(C)n1c(C(O)c2ccccc2)nc2ccccc21 (stereo not drawn)	104% (inactive)
Cc1ccc(N(Cc2ccc(C(=O)Nc3ccccc3C(=O)NCc3ccco3)cc2)S(C)(=O)=O)cc1C	79.5% (inactive)
Cc1cc(C)c2nc(N3CCCC3)c(C#N)cc2c1	91.6% (inactive)
OC(c1ccccc1)c1nccn1Cc1ccccc1 (stereo not drawn)	94.2% (inactive)
Cc1cc(C)c2c(n1)nn1c(N3CCOCC3)cc(C)nc21	72.3% (inactive)
COc1ccc(NC(=O)C2C3C=CC(C3)C2C(=O)NCc2ccccn2)c(OC)c1 (stereo not drawn)	93.1% (inactive)
CCC(=O)NC(Nc1nc2ccc(C)cc2s1)(C(=O)OC)C(F)(F)F (stereo not drawn)	82.5% (inactive)
Cc1ccc(/C=N/NC(=O)C2=NNC(c3ccccc3)(c3ccccc3)C2)c(O)c1	40.7% (inactive)
CCOC(=O)CSC1=C(C#N)C(c2ccco2)C(C(=O)OCc2ccccc2)=C(C)N1 (stereo not drawn)	22.2% (active)
O=C(CC12CC3CC(CC(C3)C1)C2)Nc1ccc2c(c1)COC2=O	90.9% (inactive)
COc1ccc(S(=O)(=O)Nc2ccc3oc(C)c(C(C)=O)c3c2)cc1	18.7% (active)
